Data as given in PubChem BioAssay AID1159580 (chemical genetic matrix, 2015).
Several values for one entry are separate records, joined by “and”; a condition that tells them apart may be missing. Equal values may be shown once. About 2,000 (36%) of roughly 5,500 compounds were called active. Not shown: some 18% with an inconclusive outcome. Cut-off read from the data, not from the text of the source: active = normalized growth mostly below about 0.91 (no sharp cut-off); inconclusive = no clear call, values can overlap the other calls; inactive = mostly above about 0.92. The list shows a part of the results.

Assay: chemical genetic growth profiling, strain panel (AID 1159580);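 note: tested at 20 µM; growth read once vehicle control cultures reached saturation at 30 °C; 1 = growth at the plate median or of vehicle wells; lower values mean less growth of the strain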
Conditions: growth OD
[1] = S. cerevisiae deletion strains, locus YHR030C, strain SLT2, active compounds read low
[2] = S. cerevisiae deletion strains, locus YHR079C, strain IRE1, active compounds read low
[3] = S. cerevisiae deletion strains, locus YJL095W, strain BCK1, active compounds read low
[4] = S. cerevisiae deletion strains, locus YJR066W, strain TOR1, active compounds read low
[5] = S. cerevisiae deletion strains, locus YLR113W, strain HOG1, active compounds read low
[6] = S. cerevisiae deletion strains, locus YNL183C, strain NPR1, active compounds read low
[7] = S. cerevisiae deletion strains, locus YOR231W, strain MKK1, active compounds read low
[8] = S. cerevisiae deletion strains, locus YPL256C, strain CLN2, active compounds read low

Measured: normalized growth

NC(N)=NC(N)=NCCc1ccccc1
inactive: [1] 0.956 | [2] 0.96 | [3] 0.961 | [4] 0.953 | [5] 0.965 | [6] 0.916 | [7] 0.975 | [8] 0.934

CC(C)N=C(N)N=C(N)Nc1ccc(Cl)cc1
inactive: S. cerevisiae deletion strains, locus YAL013W, strain DEP1, active compounds read low 1.02 | S. cerevisiae deletion strains, locus YBR021W, strain FUR4, active compounds read low 1.02 | S. cerevisiae deletion strains, locus YBR229C, strain ROT2, active compounds read low 1.01 | S. cerevisiae deletion strains, locus YCL029C, strain bik1, active compounds read low 1.02 | S. cerevisiae deletion strains, locus YDL035C, strain GPR1, active compounds read low 1.01 | S. cerevisiae deletion strains, locus YDL074C, strain BRE1, active compounds read low 1.02 | S. cerevisiae deletion strains, locus YDL101C, strain DUN1, active compounds read low 1.01 | S. cerevisiae deletion strains, locus YDL134C, strain PPH21, active compounds read low 1.01 | S. cerevisiae deletion strains, locus YDL185W, strain tfp1, active compounds read low 1.01 | S. cerevisiae deletion strains, locus YDL192W, strain arf1, active compounds read low 1.01 | S. cerevisiae deletion strains, locus YDR101C, strain arx1, active compounds read low 1.01 | S. cerevisiae deletion strains, locus YDR150W, strain NUM1, active compounds read low 1.02 | S. cerevisiae deletion strains, locus YDR162C, strain NBP2, active compounds read low 1.01 | S. cerevisiae deletion strains, locus YDR318W, strain mcm21, active compounds read low 1.02 | S. cerevisiae deletion strains, locus YDR388W, active compounds read low 1.02 | S. cerevisiae deletion strains, locus YDR502C, strain sam2, active compounds read low 1.01 | S. cerevisiae deletion strains, locus YEL061C, strain CIN8, active compounds read low 1 | S. cerevisiae deletion strains, locus YER110C, active compounds read low 1.02 | S. cerevisiae deletion strains, locus YER155C, strain BEM2, active compounds read low 1.01 | S. cerevisiae deletion strains, locus YER167W, strain BCK2, active compounds read low 1.02 | S. cerevisiae deletion strains, locus YGL078C, strain dbp3, active compounds read low 1.01 | S. cerevisiae deletion strains, locus YGL086W, strain mad1, active compounds read low 1.01 | S. cerevisiae deletion strains, locus YGL248W, strain PDE1, active compounds read low 1.02 | S. cerevisiae deletion strains, locus YGR078C, strain PAC10, active compounds read low 1.01 | S. cerevisiae deletion strains, locus YGR135W, strain pre9, active compounds read low 1 | S. cerevisiae deletion strains, locus YGR229C, strain SMI1, active compounds read low 1.01 | S. cerevisiae deletion strains, locus YGR252W, strain gcn5, active compounds read low 0.986 | [1] 1.01 and 1.03 | S. cerevisiae deletion strains, locus YHR079C, strain IRE1 (second series), active compounds read low 1.02 | [2] 1 | S. cerevisiae deletion strains, locus YHR094C, strain hxt1, active compounds read low 1.01 | S. cerevisiae deletion strains, locus YHR129C, strain ARP1, active compounds read low 1 | S. cerevisiae deletion strains, locus YHR200W, strain rpn10, active compounds read low 1.02 | S. cerevisiae deletion strains, locus YIL066C, strain RNR3, active compounds read low 1.01 | S. cerevisiae deletion strains, locus YIL073C, strain SPO22, active compounds read low 1.07 | S. cerevisiae deletion strains, locus YIL125W, strain kgd1, active compounds read low 1.01 | S. cerevisiae deletion strains, locus YIR030C, strain dcg1, active compounds read low 1.02 | [3] 1.02 and 0.993 | S. cerevisiae deletion strains, locus YJL134W, strain LCB3, active compounds read low 1.01 | S. cerevisiae deletion strains, locus YJL168C, strain set2, active compounds read low 1.02 | S. cerevisiae deletion strains, locus YJL187C, strain SWE1 (second series), active compounds read low 1.01 | S. cerevisiae deletion strains, locus YJR043C, strain POL32, active compounds read low 1.02 | [4] 0.987 | S. cerevisiae deletion strains, locus YJR075W, strain HOC1, active compounds read low 1.02 | S. cerevisiae deletion strains, locus YKL009W, strain mrt4, active compounds read low 1.01 | S. cerevisiae deletion strains, locus YKL068W, active compounds read low 1.01 | S. cerevisiae deletion strains, locus YKL085W, strain MDH1 (second series), active compounds read low 1.02 | S. cerevisiae deletion strains, locus YKL085W, strain MDH1, active compounds read low 1.02 | S. cerevisiae deletion strains, locus YKL190W, strain CNB1, active compounds read low 1.01 | S. cerevisiae deletion strains, locus YKR001C, strain vps1, active compounds read low 1.02 | S. cerevisiae deletion strains, locus YLR039C, strain RIC1, active compounds read low 1.05 | S. cerevisiae deletion strains, locus YLR058C, strain SHM2, active compounds read low 1.02 | S. cerevisiae deletion strains, locus YLR102C, strain apc9, active compounds read low 1.02 | [5] 0.951 | S. cerevisiae deletion strains, locus YLR262C, strain YPT6, active compounds read low 1.04 | S. cerevisiae deletion strains, locus YLR268W, strain sec22, active compounds read low 1.03 | S. cerevisiae deletion strains, locus YLR330W, strain CHS5, active compounds read low 1.01 | S. cerevisiae deletion strains, locus YLR342W, strain FKS1 (second series), active compounds read low 1.02 | S. cerevisiae deletion strains, locus YLR371W, strain rom2, active compounds read low 1.03 | S. cerevisiae deletion strains, locus YLR418C, strain cdc73, active compounds read low 1.02 | S. cerevisiae deletion strains, locus YML016C, strain PPZ1, active compounds read low 1.01 | S. cerevisiae deletion strains, locus YML032C, strain rad52, active compounds read low 1.02 | S. cerevisiae deletion strains, locus YML124C, strain tub3, active compounds read low 1.01 | S. cerevisiae deletion strains, locus YMR078C, strain ctf18, active compounds read low 1.02 | S. cerevisiae deletion strains, locus YMR223W, strain ubp8, active compounds read low 1.01 | S. cerevisiae deletion strains, locus YMR263W, strain SAP30, active compounds read low 1.01 | S. cerevisiae deletion strains, locus YMR307W, strain GAS1, active compounds read low 1.04 | S. cerevisiae deletion strains, locus YNL067W, strain RPL9B, active compounds read low 1.01 | S. cerevisiae deletion strains, locus YNL128W, strain TEP1, active compounds read low 1.01 | S. cerevisiae deletion strains, locus YNL153C, strain GIM3, active compounds read low 1.01 | [6] 0.968 | S. cerevisiae deletion strains, locus YNL233W, strain BNI4, active compounds read low 1.01 | S. cerevisiae deletion strains, locus YNL250W, strain rad50, active compounds read low 1.01 | S. cerevisiae deletion strains, locus YNL271C, strain bni1, active compounds read low 1.01 | S. cerevisiae deletion strains, locus YNL298W, strain CLA4, active compounds read low 1.01 | S. cerevisiae deletion strains, locus YNL307C, strain MCK1, active compounds read low 1.02 | S. cerevisiae deletion strains, locus YNL322C, strain KRE1, active compounds read low 1.01 | S. cerevisiae deletion strains, locus YNR052C, strain pop2, active compounds read low 1.01 | S. cerevisiae deletion strains, locus YOL006C, strain TOP1, active compounds read low 1.02 | S. cerevisiae deletion strains, locus YOL012C, strain htz1 1.92 | S. cerevisiae deletion strains, locus YOL147C, strain pex11, active compounds read low 1.01 | S. cerevisiae deletion strains, locus YOR061W, strain CKA2, active compounds read low 1.01 | S. cerevisiae deletion strains, locus YOR069W, strain VPS5, active compounds read low 1.01 | S. cerevisiae deletion strains, locus YOR136W, strain idh2, active compounds read low 1.02 | S. cerevisiae deletion strains, locus YOR144C, strain elg1, active compounds read low 1.02 | S. cerevisiae deletion strains, locus YOR184W, strain ser1, active compounds read low 1.01 | [7] 1.01 | S. cerevisiae deletion strains, locus YOR316C, strain cot1, active compounds read low 1.02 | S. cerevisiae deletion strains, locus YPL055C, strain LGE1, active compounds read low 1.03 | S. cerevisiae deletion strains, locus YPL241C, strain CIN2, active compounds read low 1.01 | [8] 1.04 | S. cerevisiae deletion strains, locus YPR119W, strain clb2, active compounds read low 1.01 | S. cerevisiae deletion strains, locus YPR141C, strain kar3, active compounds read low 1.02 | S. cerevisiae deletion strains, locus YPR163C, strain tif3, active compounds read low 1.02 | S. cerevisiae deletion strains, locus YPR167C, strain met16, active compounds read low 1.02 | S. cerevisiae deletion strains, strain wtn01, active compounds read low 1.01 | S. cerevisiae strains, strain wild type, active compounds read low 1.01
